According to PubChem BioAssay:
Activity calls are given as the source filed them. How the calls were made is not given here. Peptide text beside a SMILES is read from it. * marks the point of attachment. CH2Cl = ClC*

Assay: sensitizers of A549 cells to miR-34 induction, primary screen, imaging, A549 dox-inducible miR-34, nuclei and caspase counts (AID 1347080)
Settings: A549 miR-34 inducible, Hoechst nuclei count, 48 h; measured here: total cells without miR-34 induction

| Compound | cell count |
| --- | --- |
| CCCCC/C=C\C/C=C\C/C=C\C/C=C\CCCC(=O)Nc1ccc2c(C)cc(=O)oc2c1 | 5510 |
| CC(C)[C@]1(O)[C@@H](OC(=O)c2ccc[nH]2)[C@@]2(O)[C@@]3(C)C[C@]4(O)O[C@@]5([C@H](O)[C@@H](C)CC[C@]35O)[C@@]2(O)C41C | 5960 |
| C=C1[C@@H](C)[C@H]2[C@H](Cc3ccccc3)NC(=O)[C@]23OC(=O)/C=C/[C@H](O)CCC[C@@H](C)C/C=C/[C@H]3[C@@H]1O | 1060 |
| COc1cc(/C=C\c2ccc(OC)c(O)c2)cc(OC)c1 | 1220 |
| C[C@H](N)C(=O)N[C@@H](C)C(=O)N[C@@H](Cc1ccccc1)C(=O)CCl (H-Ala-Ala-Phe-CH2Cl) | 3680 |

Assay: inhibitors of Cryptococcus chitosan production, flow cytometry, Cibacron Brilliant Red staining (AID 1347148);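 further: compound exposure lasted three days at 37 degrees C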
Settings: Cryptococcus neoformans chitosan, stronger effect = lower value; at 10 µM unless noted

| Compound | fold fluorescence |
| --- | --- |
| CCOC(=O)CN1C(=O)CC(C[C@@H](O)C2C[C@@H](C)C[C@H](C)C2=O)CC1=O (stereo partly specified) | 10.9 [at 136.1 µM] (inactive) |
| CO[C@@H]1C[C@@H](C[C@H]2CC[C@H](C)[C@H]([C@@H](C)C(=O)O)O2)O[C@]2(O[C@](C)([C@H]3CC[C@@](C)([C@@H]4O[C@@H]([C@H]5O[C@@](O)(CO)[C@H](C)C[C@@H]5C)C[C@@H]4C)O3)C[C@H]2C)[C@@H]1C | 5.68 [at 69 µM] (inactive) |
| CC(C)(O)[C@H]1O[C@H]2CC[C@@]3(C)[C@@](O)(CC[C@H]4Cc5c([nH]c6ccccc56)[C@@]43C)C2=CC1=O | 8.47 [at 114.8 µM] (inactive) |
| COC(C/C=C/C=C/CC/C=C\CC(C)/C=C\C(=C/C(=O)O)CC(=O)O)/C(C)=C\C=C(/C)C(=O)O (stereo unspecified) | 5.28 [at 10.3 µM] (inactive) |
| CCCCC/C=C\C/C=C\C/C=C\C/C=C\CCCC(=O)N[C@@H](C)CO | 6.15 (inactive) |
| Clc1ccc(C2CC3CCC2N3)cn1 (stereo unspecified) | 4.32 [at 239.6 µM] (inactive) |
| CCCC[C@H]1C(=O)O[C@H](C)[C@H](NC(=O)c2cccc(NC=O)c2OC)C(=O)O[C@@H](C)[C@@H]1OC(=O)CC(C)C | 6.91 [at 93.5 µM] (inactive) |
| CCCCC/C=C\C/C=C\C/C=C\C/C=C\CCCC(=O)NCc1ccc(O)c(OC)c1 | 5.97 [at 113.7 µM] (inactive) |
| COC[C@H]([C@@H](O)[C@@H](O)C(=O)NCC[C@@H](C)c1nc(/C=C/C[C@H]2OC3(C[C@H](O)[C@H]2C)OC([C@@H](C[C@@H](O)[C@@H](C)[C@@H](O)[C@@H](C)/C=C(C)/C(C)=C/C=C/C(C)=C\C#N)OC)[C@@H](OP(=O)(O)O)C3(C)C)co1)N(C)C (stereo partly specified) | 9.76 [at 5 µM] (inactive) |
| C=C1[C@@H](C)[C@H]2[C@H](Cc3ccccc3)NC(=O)[C@]23OC(=O)/C=C/[C@H](O)CCC[C@@H](C)C/C=C/[C@H]3[C@@H]1O | 6.64 [at 104.2 µM] (inactive) |
| C[C@H](N)C(=O)N[C@@H](C)C(=O)N[C@@H](Cc1ccccc1)C(=O)CCl (H-Ala-Ala-Phe-CH2Cl) | 4.89 [at 147.1 µM] (inactive) |
